Reference: PubChem BioAssay (Tox21)
Where “and” joins values, the source holds several entries; their conditions need not be identical. Equal entries are not always repeated. More than one record can exist for a structure, and the calls need not agree. Calls of active or inactive are those of the source. Unless noted, calls come from the whole dose curve; as a rule, active = well fitted curve in the direction sought with a large enough effect in the repeat runs; inconclusive = weak or mixed curves; inactive = no such curve, though single readings can be large; an effect the other way counts as inactive or inconclusive.

Columns and labels:
[1] = test system: thyroid hormone receptor (rat, GH3 cells); test: qHTS assay to identify small molecule agonists of the thyroid receptor (TR) signaling pathway (AID 743066; calls by dose curve; note: % is set by controls: 0 for no effect and ±100 for the full control effect)
[2] = qHTS assay to identify small molecule antagonists of the estrogen receptor alpha (ER-alpha) signaling pathway - cell viability counter screen (AID 743074; calls by dose curve;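 note: HEK293 cells carrying ER-alpha-UAS-bla reporter stimulated with 17beta-estradiol; nearly all actives have a fitted effect of over 45% in size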; note: potency is the fitted concentration of half-maximal effect)
[3] = target: Estrogen receptor (Homo sapiens) (UniProt P03372); test: qHTS assay to identify small molecule agonists of the estrogen receptor alpha (ER-alpha) signaling pathway (AID 743075; calls by dose curve;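 note: HEK293 GripTite cells with ER-alpha and UAS-driven beta-lactamase reporter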; note: potency is the fitted concentration of half-maximal effect)
[4] = target: Estrogen receptor (Homo sapiens) (UniProt P03372); test: qHTS assay to identify small molecule agonists of the estrogen receptor alpha (ER-alpha) signaling pathway using the BG1 cell line (AID 743079); note: nearly all actives have a fitted effect of over 20% in size; note: potency is the fitted concentration of half-maximal effect
Aromatase (Homo sapiens) = Aromatase (Homo sapiens) (UniProt P11511); test: qHTS assay to identify aromatase inhibitors (AID 743083); note: nearly all actives have a fitted effect of over 55% in size; note: potency is the fitted concentration of half-maximal effect
[5] = qHTS assay to identify aromatase inhibitors - cell viability counter screen (AID 743084);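 note: cells stimulated with testosterone during compound exposure; nearly all actives have a fitted effect of over 55% in size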; note: potency is the fitted concentration of half-maximal effect
[6] = qHTS assay to identify small molecule antagonists of the thyroid receptor (TR) signaling pathway (AID 743065); note: potency is the fitted concentration of half-maximal effect; nearly all actives have a fitted effect of over 55% in size
Procedure, shortened: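 GH3.TRE-Luc rat pituitary cells (two TREs driving luciferase) were dosed with compound, then stimulated with 1 nM T3 (final) for 23.5 h at 37 C. ONE-Glo luminescence was the read-out, with CellTiter-Fluor fluorescence as the cytotoxicity counter-screen.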

[7] = qHTS assay to identify small molecule antagonists of the estrogen receptor alpha (ER-alpha) signaling pathway using the BG1 cell line (AID 743080; calls by dose curve;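 note: BG1 cells stimulated with 17beta-estradiol alongside compound; nearly all actives have a fitted effect of over 25% in size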; note: potency is the fitted concentration of half-maximal effect)
Procedure, shortened: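 Luciferase inhibition measured with ONE-Glo after 30 min at RT in BG1Luc4E2 cells given test compounds and 17beta-estradiol for 21.5 h at 37 C; CellTiter-Fluor viability read in the same wells beforehand.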

[8] = qHTS assay to identify small molecule antagonists of the estrogen receptor alpha (ER-alpha) signaling pathway using the BG1 cell line - cell viability counter screen (AID 743081);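 note: compound given together with 17beta-estradiol as the ER stimulus; nearly all actives have a fitted effect of over 45% in size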; note: potency is the fitted concentration of half-maximal effect
[9] = target: Estrogen receptor (Homo sapiens) (UniProt P03372); test: qHTS assay to identify small molecule antagonists of the estrogen receptor alpha (ER-alpha) signaling pathway (AID 743069; active = well fitted curve in the direction sought with a large enough effect in the signal ratio in the repeat runs, not every such curve was filed as active; inconclusive = weak or mixed curves, or effect the other way; inactive = no such curve, though single readings can be large or run the other way; the % refers to the signal ratio; note: potency is the fitted concentration of half-maximal effect)
Procedure, shortened: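 Reporter cells (ER-alpha-bla, HEK293 background) are conditioned overnight in stripped-serum medium (2% charcoal-stripped FBS). Compound and 17beta-estradiol exposure runs 18 hr at 37C, 5% CO2.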

Measured: Potency

Aromatase (Homo sapiens), sequence (P11511 whole entry, looked up): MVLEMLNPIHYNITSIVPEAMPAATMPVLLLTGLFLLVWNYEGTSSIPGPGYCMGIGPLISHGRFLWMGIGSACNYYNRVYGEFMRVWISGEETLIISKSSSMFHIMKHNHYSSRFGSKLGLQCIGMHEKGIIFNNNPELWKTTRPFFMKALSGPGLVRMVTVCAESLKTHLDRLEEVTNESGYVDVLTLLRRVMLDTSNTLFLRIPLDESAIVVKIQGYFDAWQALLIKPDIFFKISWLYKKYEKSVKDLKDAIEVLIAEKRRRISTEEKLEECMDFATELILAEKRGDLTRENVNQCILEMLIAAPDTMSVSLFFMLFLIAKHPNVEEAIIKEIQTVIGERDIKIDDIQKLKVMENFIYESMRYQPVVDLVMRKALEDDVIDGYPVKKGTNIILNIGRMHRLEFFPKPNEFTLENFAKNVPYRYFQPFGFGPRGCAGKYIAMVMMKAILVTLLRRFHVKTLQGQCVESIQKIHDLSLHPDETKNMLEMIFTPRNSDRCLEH
Estrogen receptor (Homo sapiens), sequence (P03372 whole entry, looked up): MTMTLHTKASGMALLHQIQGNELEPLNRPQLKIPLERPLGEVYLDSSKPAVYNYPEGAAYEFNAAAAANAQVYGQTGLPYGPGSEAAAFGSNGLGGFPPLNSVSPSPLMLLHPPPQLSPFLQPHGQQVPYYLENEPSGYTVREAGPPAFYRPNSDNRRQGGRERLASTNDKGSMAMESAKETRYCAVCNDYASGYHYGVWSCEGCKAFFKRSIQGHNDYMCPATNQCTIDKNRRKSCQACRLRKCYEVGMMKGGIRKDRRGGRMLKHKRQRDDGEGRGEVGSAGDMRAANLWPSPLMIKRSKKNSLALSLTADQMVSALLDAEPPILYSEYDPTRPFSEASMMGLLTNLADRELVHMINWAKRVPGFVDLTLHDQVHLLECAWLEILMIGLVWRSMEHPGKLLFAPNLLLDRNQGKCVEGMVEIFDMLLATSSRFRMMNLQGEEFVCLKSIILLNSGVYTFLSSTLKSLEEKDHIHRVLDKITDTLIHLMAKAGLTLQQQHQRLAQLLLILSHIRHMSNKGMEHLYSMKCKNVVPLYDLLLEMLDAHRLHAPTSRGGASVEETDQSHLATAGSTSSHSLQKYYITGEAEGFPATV

O=[N+]([O-])c1ccc2ccc3cccc4ccc1c2c34
active: [3] 2.75 µM [fluorescent]
inactive: [1] | [2] | [4] | Aromatase (Homo sapiens) | [5]

S=C(SSC(=S)N1CCCCC1)N1CCCCC1
inactive: [2]
active: [6] 0.237 µM | Aromatase (Homo sapiens) 1.06 µM | [5] 0.944 µM

Clc1ccc(COC(Cn2ccnc2)c2ccc(Cl)cc2Cl)cc1 (stereo unspecified)
active: [2] 45.7 µM and 34.5 µM | [7] 23.7 µM and 60.9 µM | Aromatase (Homo sapiens) 531 nM and 255 nM and 68.3 nM | [5] 33.5 µM and 45.3 µM and 60.9 µM
inactive: [1] | [8]

CC(C)C1CCC(Cc2ccc(Cl)cc2)C1(O)Cn1cncn1 (stereo unspecified)
inactive: [3]
active: [6] 34 µM | [7] 67.9 µM | Aromatase (Homo sapiens) 2.41 µM | [5] 24.1 µM

CC1CCC(C(C)C)C(OC(=O)c2ccccc2N)C1 (stereo unspecified)
inactive: [1] | [2] | [7] | [8]
inactive and 60.3 µM (active): Aromatase (Homo sapiens)
active: [3] 7.56 µM [inconclusive] and 6.82 µM [inconclusive] | [4] 3.35 µM and 2.69 µM
inactive and 47.9 µM (active): [5]

Clc1ccc(CSC(Cn2ccnc2)c2ccc(Cl)cc2Cl)cc1 (stereo unspecified)
active: Aromatase (Homo sapiens) 2.85 µM
inactive: [1] | [2] | [7] | [8] | [5]

CC(=O)Nc1ccc2c(c1)Cc1ccccc1-2
active: [4] 11 µM
not listed: [6] | [7]
inactive: all other assays above

CCCCCCCCCCCCCCC(Br)C(=O)O (stereo unspecified)
inactive: [1] | [2] | [4] | [8] | Aromatase (Homo sapiens) | [5]

O=C1NCN(c2ccccc2)C12CCN(CC1COc3ccccc3O1)CC2 (stereo unspecified)
not listed: [4] | [6]
inactive: all other assays above

COc1cccc(C(=O)CCN[C@@H](C)[C@H](O)c2ccccc2)c1
inactive: [2] | Aromatase (Homo sapiens) | [5]
active: [6] 10.6 µM

c1ccc2c(c1)[nH]c1cnccc12
not listed: [6] | [9]
inactive: all other assays above

CCCCOCN(C(=O)CCl)c1c(CC)cccc1CC
active: [6] 61.1 µM | Aromatase (Homo sapiens) 61.1 µM
inactive: [2] | [3] | [7] | [8]

CN(C)S(=O)(=O)N(SC(F)(Cl)Cl)c1ccccc1
active: [6] 1.22 µM | Aromatase (Homo sapiens) 3.44 µM | [5] 27.3 µM

Oc1ccc(C(=C(Cl)Cl)c2ccc(O)cc2)cc1
active: [9] 48.9 µM [inconclusive] | [4] 0.243 µM | [5] 48.5 µM
inactive: [1] | [7] | [8] | Aromatase (Homo sapiens)

[CH3][Hg][Cl]
inactive: [2] | [4]
active: [6] 1.22 µM | [8] 34.3 µM | Aromatase (Homo sapiens) 27.2 µM | [5] 24.3 µM

CCCCCCCCCCCCBr
not listed: [2] | Aromatase (Homo sapiens) | [6]
inactive: all other assays above

C[C@]12Cc3nonc3C[C@@H]1CC[C@@H]1[C@@H]2CC[C@@]2(C)[C@H]1CC[C@]2(C)O
active: [6] 13.3 µM | [7] 29.8 µM
inactive: [2] | [8] | [5]

O=c1[nH]c2ccccc2n1CCCN1CCC(n2c(=O)[nH]c3cc(Cl)ccc32)CC1
active: [6] 26.6 µM
inactive: [8] | Aromatase (Homo sapiens) | [5]

CCCCN(CCCC)C(=S)[S-].CCCCN(CCCC)C(=S)[S-].[Zn+2]
active: [6] 13.3 µM and 9.68 µM | [2] 19 µM and 12.3 µM | [3] 30.1 µM [inconclusive] | [8] 21.1 µM and 38.5 µM
inactive: Aromatase (Homo sapiens) | [5]

Cc1cc(C)cc(OP(=O)(Oc2cc(C)cc(C)c2)Oc2cc(C)cc(C)c2)c1
not listed: [6]
inactive: all other assays above

CCCN(CC)CC1COC2(CCC(C(C)(C)C)CC2)O1 (stereo unspecified)
not listed: [6]
inactive: all other assays above

O=C(CCl)Nc1ccccc1
inactive: [3]
active: [6] 24.3 µM | Aromatase (Homo sapiens) 43.3 µM | [5] 27.3 µM

c1ccc(Nc2ccc3ccccc3c2)cc1
active: [4] 19.2 µM and 9.69 µM | [5] 54.2 µM
not listed: [6] | [7]
inactive: all other assays above

CC(C)Oc1cccc(NC(=O)c2ccccc2C(F)(F)F)c1
inactive: [1] | [9] | [3] | [4] | [7] | [5]

N#CSCSC#N
inactive: [2] | [8]
active: [6] 1.98 µM and 2.15 µM | Aromatase (Homo sapiens) 14 µM and 17.1 µM | [5] 12.5 µM and 17.1 µM

CC(C)OC(=S)S
not listed: [4] | Aromatase (Homo sapiens) | [6]
inactive: all other assays above

CC(=O)/C=C/c1ccc2c(c1)OCO2
inactive: [1] | [2] | [3] | [4] | [8] | Aromatase (Homo sapiens)

CCOCn1c(-c2ccc(Cl)cc2)c(C#N)c(Br)c1C(F)(F)F
active: [6] 1.37 µM | Aromatase (Homo sapiens) 9.69 µM

O=[N+]([O-])c1cc(C(F)(F)F)c(Cl)c([N+](=O)[O-])c1Cl
active: [6] 0.386 µM | [2] 54.9 µM | [8] 61.1 µM | Aromatase (Homo sapiens) 1.22 µM | [5] 3.06 µM

CCc1nn(C)c(C(=O)NCc2ccc(C(C)(C)C)cc2)c1Cl
active: [6] 0.77 µM | [7] 0.0243 µM | [8] 30.6 µM | Aromatase (Homo sapiens) 61.1 µM | [5] 61.1 µM

CC(=O)[O-].CC(=O)[O-].[Hg+2]
active: [2] 49 µM | [8] 61.1 µM | Aromatase (Homo sapiens) 2.73 µM | [5] 3.86 µM

N#CC(Cl)Cl
inactive: [2] | [8]

O=[N+]([O-])O.O=[N+]([O-])O.[Cd]
inactive: [2] | Aromatase (Homo sapiens)

CC(Cc1ccc(C(C)(C)C)cc1)CN1C[C@@H](C)O[C@@H](C)C1 (stereo partly specified)
inactive: [1] | [2] | [8]

COc1ccc(N)cc1N
inactive: [1] | [8]
active: Aromatase (Homo sapiens) 12.6 µM and 33 µM | [5] 12.6 µM

[Cl][Sb]([Cl])[Cl]
inactive: [1] | [2] | [8] | Aromatase (Homo sapiens) | [5]

Oc1c(Br)c(Br)c(Br)c(Br)c1Br
inactive: [3] | [8]

CN(C)CCc1c[nH]c2cccc(O)c12
inactive: [1] | [2] | [5]

O=C(O)C1C2CCC(O2)C1C(=O)O (stereo unspecified)
inactive: [1] | [2] | [8]

CCOP(=S)(OCC)OC(Cl)C(Cl)(Cl)Cl (stereo unspecified)
inactive: [1] | [2] | [8] | [5]

CC(C)N1C(=O)N(c2ccccc2)CSC1=NC(C)(C)C
inactive: [2] | [3] | [8]
active: [9] 49 µM [inconclusive]

CN(C)c1ccc(N=Nc2ccccc2)cc1
inactive: [1] | [2]
active: [8] 61.2 µM | [5] 54.5 µM

CN(C)C(=S)S
active: Aromatase (Homo sapiens) 8.81 µM and 607 nM and 1.72 µM | [5] 14 µM and 764 nM and 4.86 µM
inactive: [2] | [8]

COc1cc(N)c(Cl)cc1C(=O)NC1CN2CCC1CC2 (stereo unspecified)
inactive: [1] | [2] | [8] | Aromatase (Homo sapiens) | [5]

Nc1ccc(Cc2ccc(N)c(Cl)c2)cc1Cl
inactive: [2] | [3] | [8]
active: [9] 4.22 µM [inconclusive] | Aromatase (Homo sapiens) 29.6 µM

CSCCCN=C=S
inactive: [1] | [2] | [8]

Oc1ccc2ccc3cccc4ccc1c2c34
inactive: [2] | [8]

CC(=O)[O-].[Tl+]
inactive: [1] | [8] | [5]
active: Aromatase (Homo sapiens) 61.5 µM

CC(C)(C)c1ccc(CSc2cnn(C(C)(C)C)c(=O)c2Cl)cc1
active: [9] 0.0055 µM [inconclusive] | [7] 0.0109 µM | [8] 27.3 µM | Aromatase (Homo sapiens) 61.1 µM
inactive: [5]

CCCCCCCCCCCCCCCC[N+](C)(C)C
inactive: [8]
active: [2] 21.3 µM and 4.72 µM and 49 µM | Aromatase (Homo sapiens) 16.8 µM and 11.8 µM and 30.6 µM | [5] 29.5 µM and 68.6 µM

CCCCCCCCCCCCCCCC[n+]1ccccc1
inactive: [3]
active: [2] 22.9 µM and 24.5 µM and 43 µM | [7] 21.1 µM and 18 µM and 15.4 µM | Aromatase (Homo sapiens) 7.7 µM [middle of 4 runs] | [5] 32 µM and 54.5 µM and 60.3 µM
